Consider 40 molecules from PubChem BioAssay AID493203 (National Center for Advancing Translational Sciences (NCATS), 2011).

Results filed as inconclusive are left out. Entries that show only a call come without a potency. Activity calls are given as the source filed them. Calls come from the whole dose curve; as a rule, active = well fitted activation curve with a large enough effect; inconclusive = small, poorly fitted or top-dose-only effect; inactive = flat fitted curve, though single readings scatter.
Potency is the fitted concentration of half-maximal effect.

A short description of the assay: qHTS Assay for NPC1 Promoter Activators: Initial hit validation from the primary screen. The following applies: Huh7 NPC1 promoter-luciferase reporter, luminescence, 24 h; series mostly up to 46.1 µM. The text has this:
NIH Chemical Genomics Center [NCGC] NIH Molecular Libraries Probe Production centers Network [MLPCN] MLPCN Grant: MH089375-01A1 Assay Submitter (PI): Yiannis A. Ioannou NCGC Assay Overview: Niemann Pick Type C (NPC) is a rare neurodegenerative lipidosis that is characterized by lipid storage in the endosomal/lysosomal system. Treatment modalities for this devastating disease are currently non-existent due to the severe obstacles associated with accessing the central nervous system with proteins or genes. The majority of mutations causing NPC disease are missense mutations that are distributed throughout the length of the NPC1 protein, with the most prevalent being the I1061T allele. Although NPC1 mutant proteins may be functional, they are typically trapped in the ER due to misfolding. […] We have developed and optimized a cell based luciferase reporter assay in 1536 well format for the identification of up-regulators of the mutant NPC1 promoter. This assay presents data on the validation of hits from the primary screen.
The NPC1 promoter is cloned in front of the luciferase reporter gene, therefore NPC promoter activation results in luciferase expression. Frozen stock of the NPC1 promoter transfected Huh7 cells were obtained from the laboratory of Dr. Yiannis Ioannou (The Mount Sinai School of Medicine, New York, NY). Cells were propagated and maintained at NCGC in medium containing RPMI-1640 supplemented with 10% FBS, 2mM L-glutamine, and 50ug/ml penicillin/streptomycin. Cells were harvested in and plated for assays in OP-MEM I reduced-serum medium supplemented with 10% FBS. The Amplite luciferase reporter gene assay kit was purchased from ABD Bioquest and prepared/stored according to manufacturers recommendations. qHTS Assay Setup: 1. Dispensed 5ul of Huh7 cells stably expressing NPC1-luciferase at a density of 1500 cells per well 1536-well plates. 2. Incubate cells at 37C, 5% CO2, and 95% humidity for 2 hours. 3. Transferred 23nl per well of compound in DMSO solution. 4. Incubated at 37C, 5% CO2, and 95% humidity for 24 hours. 5. Dispensed 3ul per well of Amplite reagent(ABD Bioquest) per well. 6. Incubate at ambient for 10 minutes. 7. Read using the luminescence protocol on the ViewLux plate reader (Perkin Elmer).
(In general: In qHTS, concentration-response curves come from the screen itself.)
`O=C(Nc1nc2ccc(F)cc2s1)c1ccc(N2CCCC2=O)cc1`: the Potency was 0.141 µM (active). In the case of `OCCC1CN(Cc2nc3ccccc3s2)CCN1C1CCCC1` (stereo not given), the Potency entry was “inactive”. The result for `CC1CCCN(S(=O)(=O)c2ccc(C(=O)Nc3nnc(-c4ccncc4)o3)cc2)C1` (stereo not given) reads “inactive”; that for `Cc1[nH]n(-c2cccc3ccccc23)c(=O)c1/C=N/c1sc2c(c1C#N)CCC2`, “inactive”; that for `O=C(COC(=O)c1ccc(-c2nnc(-c3ccccc3)o2)cc1)c1ccccc1`, 0.396 µM (active). As for `Cc1nn(CCCC(=O)NCc2ccc(F)cc2)c(C)c1[N+](=O)[O-]`, the entry is “inactive”; as for `O=C(C[N+]1(CC#Cc2ccccc2)CCCCC1)c1ccccc1`, “inactive”; as for `O=C(CSc1nnc(Cc2cc(=O)[nH]c(=O)[nH]2)n1-c1ccc(Cl)cc1)NC1CCCC1`, “inactive”. The result for `Cc1ccc(C2C3=C(CC(C)(C)CC3=O)N(CCN3CCOCC3)C3=C2C(=O)CC(C)(C)C3)cc1` reads “inactive”; that for `Cc1ccc(C)c(Nc2cc(C)nc3ncnn23)c1`, “inactive”.

Consider `Cc1ccc(C(=O)Nc2ccc(N3CCN(C)CC3)nc2)cc1`, for which the Potency is 31.5 µM (active). The result for `O=C(CN1C(=O)COc2ccc(Cl)cc21)NCC1CCCO1` (stereo not given) reads “inactive”.

On to `COC(=O)c1sccc1NC(=S)OC`, for which the Potency result was “inactive”. As for `O=C(NCCc1c[nH]c2ccccc12)C(=O)NCC(c1ccco1)N1CCN(c2ccccc2F)CC1` (stereo not given), the entry is “inactive”; as for `COc1ccc(NC(=O)CN(C)C(=O)c2ccc(=O)[nH]c2)cc1`, “inactive”; as for `Cc1c(C(O)CN2CCN(Cc3ccc4c(c3)OCO4)CC2)c2ccccc2n1C` (stereo not given), “inactive”. The result for `O=C(CCc1cccc(Cl)c1)NC1CCCN(Cc2ccccc2F)C1` (stereo not given) reads “inactive”; that for `COC(=O)c1cn(NC(=O)C2CCCCC2)c(=O)c2ccccc12`, “inactive”; that for `O=C(c1cc2cc(Br)ccc2[nH]1)N1CCc2ccccc21`, 12.5 µM (active). As to `Cc1ccc(CNC(=O)Nc2ccc(C)cc2)cc1`, the Potency is 25 µM (active).

On to `CC1=C(C(=O)OC2CCCC(C)C2)C(c2ccccc2)NC(=O)N1` (stereo not given), for which the Potency entry is “inactive”. As for `Cc1ccc(NC(=O)NC(=O)c2ccccc2)cc1F`, the figure is 0.499 µM (active). As for `COc1ccc(NC(=O)Nc2ccc(Cc3ccncc3)cc2)cc1OC`, the Potency result is “inactive”. The result for `Cc1cccc(NC(=O)CSc2nc3ccccc3o2)c1` reads “inactive”. As for `O=C(CCS(=O)(=O)c1ccccc1)Nc1ccc(-c2nc3ccccc3s2)cc1`, the figure is 0.158 µM (active); as for `NCCOc1ccccc1-c1ccccc1`, “inactive”.

For `NC(=O)C(=O)NN=C1C2CC3CC(C2)CC1C3`, the Potency entry was “inactive”. For `COc1ccc(-c2cc(C(=O)Nc3ccccc3F)on2)cc1`, the Potency is 31.5 µM (active). On to `Cc1ccccc1NC(=O)CSc1ccc(-c2cccnc2)nn1`, for which the Potency entry is “inactive”. As for `Nc1c(N(CCO)C(=O)/C=C/c2ccco2)c(=O)[nH]c(=O)n1Cc1ccccc1`, the entry is “inactive”; as for `Cc1ccc(NC(=O)c2cccc(N3C(=O)CCC3=O)c2)nc1`, “inactive”.

On to `Nc1ccc(C(=O)Nc2ccccc2N)cc1`, for which the Potency was 15.8 µM (active). As for `CC(=O)Nc1nnc(SCC(=O)NCCOc2ccccc2)s1`, the entry is “inactive”; as for `O=C(CCCC(=O)N(CC(=O)NC1CCCCC1)c1cccc(F)c1)Nc1ccccn1`, “inactive”.

Consider `CC1CC(C)CN(CC(=O)N2CCOCC2)C1` (stereo not given), for which the Potency entry was “inactive”. The result for `CCN(CC)S(=O)(=O)c1ccc(NCc2ccccn2)nc1` reads “inactive”; that for `CCCCn1c(CCNC(=O)c2cccs2)nc2ccccc21`, “inactive”. As for `COC(=O)c1ccccc1S(=O)(=O)NNC(=O)Nc1ccccc1`, the figure is 12.5 µM (active). Regarding `CC(=O)c1cccc(NC(=O)N2CCOCC2)c1`, the Potency result is “inactive”. As for `CNC(=O)Cn1nc(C)c2ccccc2c1=O`, the entry is “inactive”.
